Experimental data taken from PubChem BioAssay AID652054 (National Center for Advancing Translational Sciences (NCATS), 2013).
“And” between values parts separate entries of the source, which are not always exact repeats. Equal values may be shown once. Among all 360,000 compounds or so, about 9,100 (2.5%) were called active. Inconclusive results (about 4%) are left out. No stated cut-off is given here; in the data, active means max response below about -50%; inconclusive means no clear call, values can overlap the other calls; inactive means above that. The list comes from a sample in which actives are over-represented; it also holds similar structures and randomly drawn compounds.

biological target: D(3) dopamine receptor (Homo sapiens) (UniProt P35462); assay: qHTS of D3 Dopamine Receptor Antagonist: qHTS; details: D3R cells, DiscoveRx beta-arrestin luminescence, antagonist mode; active compounds read low
Sequence (P35462 whole entry, looked up): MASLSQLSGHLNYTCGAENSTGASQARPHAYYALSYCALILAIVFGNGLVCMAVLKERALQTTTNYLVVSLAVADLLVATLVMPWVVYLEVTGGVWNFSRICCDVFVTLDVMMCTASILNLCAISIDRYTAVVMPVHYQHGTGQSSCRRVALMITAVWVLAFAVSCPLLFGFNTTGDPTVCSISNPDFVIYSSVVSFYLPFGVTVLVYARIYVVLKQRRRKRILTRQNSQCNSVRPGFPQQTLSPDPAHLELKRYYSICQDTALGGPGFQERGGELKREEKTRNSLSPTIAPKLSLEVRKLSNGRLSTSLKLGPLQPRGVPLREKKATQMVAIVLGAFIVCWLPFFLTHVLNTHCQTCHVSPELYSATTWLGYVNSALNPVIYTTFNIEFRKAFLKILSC
Source text: D3 DARs represent a very important target for the treatment of several neuropsychiatric disorders. Indeed, one of the most promising therapeutic applications for the D3 DAR is in the area of addiction and related disorders. […] These findings have been observed with a number of addictive substances including cocaine, amphetamine, nicotine, and alcohol. […] Antagonism of the D3 DAR may also be therapeutic in the treatment of schizophrenia or psychosis. […] Since the D3 DAR is expressed in areas of the CNS associated with the control of mood and emotion, it has been hypothesized that selective antagonism of the D3 DAR may be effective in treating psychosis without inducing the motor side effects typically seen with D2 DAR antagonists.
This part of the project aims to discover novel antagonist.
NIH Chemical Genomics Center [NCGC]
NIH Molecular Libraries Probe Centers Network [MLPCN]
Assay Submitter (PI): David Sibley, NINDS
Freshly passaged cells are plated in 1536 well white, solid bottom plates at a density of 1500 cells/well in 3microl of complete media. After an overnight incubation at 37 degrees C in 5% CO2, cells are loaded with 23nl of test compound from the compound library (as well as dopamine controls) using a 1536 pintool and incubated at 37 degrees C for 90 minutes. Two microliters of DiscoveRx reagent is then added to all cells, and they are incubated for an additional 30 - 60 minutes at room temperature. Following incubation, luminescence is measured on a ViewLux CCD-based luminometer reader using a 20 sec exposure time.
On the % scale 0 is the no-effect control and ±100 the full control effect.

Compound | max response, negative = inhibition
Cc1ccc(NC(=O)N2CCSc3ccccc32)cc1 | -50.5% (active)
COc1ccc(C(=O)N2CCCCC2c2cc(C(=O)Nc3ccccc3)no2)cc1 (configuration not stated) | -19.9% (inactive)
O=C(Nc1ccc(Sc2ccc(Br)cc2)cc1)c1ccco1 | 17.2% (inactive)
Cc1ccc(S(=O)(=O)n2nc(OC(=O)C(C)(C)C)cc2N)cc1 | -4.07% (inactive)
O=C(C[C@H]1CC[C@@H](NC(=O)c2ccncc2)[C@@H](CO)O1)NCC1CC1 | 12.2% (inactive)
CCC(C(=O)NCc1ccccc1)n1c(Cc2cc(F)cc(F)c2)nc2ccccc21 (configuration not stated) | 1.57% (inactive)
CCOc1ccc2[nH]c(=S)sc2c1 | -53% (active)
NS(=O)(=O)c1ccc(CNC(=O)c2cc(S(=O)(=O)N3CCOCC3)ccc2N2CCCC2)cc1 | 0% (inactive)
CC(CCc1ccccc1)NC(=O)c1ccc(Br)o1 (configuration not stated) | -10.2% (inactive)
Cn1ncc([N+](=O)[O-])c1C(=O)Nc1cc(Cl)ccc1Cl | 0% (inactive)
COc1ccc(OC)c(NC(=O)CCN2CCC(C)CC2)c1 | -50.8% (active)
C[C@H]1CN([C@@H](C)CO)C(=O)CCCn2cc(nn2)CO[C@@H]1CN(C)S(=O)(=O)c1ccccc1C#N | -12.5% (inactive)
O=C(c1cc(C2CCCCN2S(=O)(=O)c2ccccc2)on1)N1CCOCC1 (configuration not stated) | 44.2% (inactive)
CN(C)C(=O)c1cccn(Cc2cccc(C(F)(F)F)c2)c1=O | 22.1% (inactive)
COc1cccc2c1C(=O)c1c(O)c3c(c(O)c1C2=O)CC(O)(C(C)=NNC(=O)c1ccc(Cl)c(Cl)c1)CC3OC1CC(N)C(O)C(C)O1 (configuration not stated) | -50.5% (active)
Cc1cc(C)c(OCCN2CC(C)OC(C)C2)c(Br)c1 (configuration not stated) | -21.2% (inactive)
Cc1ccc(S(=O)(=O)N2CCCCC2)cc1NC(=O)CCNC(=O)c1ccccc1Cl | 25.5% (inactive)
COC(=O)[C@H]1[C@H]2C[C@H]3c4[nH]c5ccccc5c4CCN3C[C@@H]2CC[C@@H]1O | -113% (active) and -60.5% (active)
CC1CCC2(CC1)NC(=O)N(CC(=O)NCc1ccco1)C2=O (configuration not stated) | -7.59% (inactive)
CC1(C)Cc2ccccc2-c2[nH]c(=S)[nH]c(=O)c21 | -54.5% (active)
CC1(C)Cc2ccccc2/C(=C/C(=O)c2ccccc2)N1 | 3.22% (inactive)

Compound | max response, negative = inhibition
COc1ccc(C2CC(=O)NC(=O)C2)cc1 | -22.1% (inactive)
CC(=O)Nc1ccc(CNc2nc(NCCN(C)C)nc3cc(-c4ccccc4)sc23)cc1 | -24.6% (inactive)
CN(C)CCOC1c2ccccc2-c2ccccc21 | -17.2% (inactive)
CC1(Cc2cccc(C#N)c2)C(=O)Nc2ccc(-c3cccc(C(F)(F)F)c3)cc21 (configuration not stated) | 19.7% (inactive)
Cc1cc(C)n(-c2c(F)c(F)c(COC(=O)c3ccccc3)c(F)c2F)n1 | -2% (inactive)
Cc1c(NC(=O)c2coc(=O)c(Br)c2)c(=O)n(-c2ccccc2)n1C | -83.3% (active)
COc1ccc(C(CNC(=O)c2ccc(OCc3cscn3)cc2)N2CCCC2)cc1 (configuration not stated) | -19.8% (inactive)
C[C@@H]1CN([C@H](C)CO)S(=O)(=O)c2ccc(C#C[C@@H](C)O)cc2O[C@@H]1CN(C)Cc1ccc(-c2ccccc2)cc1 | 4.33% (inactive)
CCCNC(=O)c1cc(C2CCCN(C(=O)c3ccc4c(c3)CCO4)C2)on1 (configuration not stated) | 3.62% (inactive)
CCOC(=O)c1cc(-c2sc(NC(=O)c3ccccc3)nc2C)n(CCO)n1 | -12.9% (inactive)
Cc1ccc(CCC(=O)Nc2ncc(Cc3cc(Cl)ccc3Cl)s2)o1 | -12.7% (inactive)
CCn1c(COc2ccc(OC)cc2)nnc1SCC(=O)Nc1cc(OC)ccc1OC | 5.77% (inactive)
Cc1ccc(S(=O)(=O)N2CCOCC2)cc1C(=O)Nc1ccccc1N1CCCC1 | 13.7% (inactive)
O=C(NC1CCN(Cc2ccccc2)CC1)c1ccc(Oc2cc(Cl)cc(Cl)c2)o1 | -87.6% (active)
COc1ccc(S(=O)(=O)N/N=C\c2ccc(OC)c(COc3ccc(C)cc3[N+](=O)[O-])c2)cc1 | -59.9% (active)
Cn1nnnc1SCC(=O)N1CCN(C(c2ccccc2)c2ccccc2)CC1 | 2.83% (inactive)
COc1ccc(COC[C@H](CC(C)C)N2CCN(C(=O)c3cccc(C(F)(F)F)c3)CCC2=O)cc1 | 0% (inactive)
COc1ccc(NC(=O)C2(C)Cc3c(-c4cccc(NC(C)=O)c4)ccnc3O2)cc1OC (configuration not stated) | 17.2% (inactive)
CCOC(=O)[C@]12CCC=C1N(CCC1=CCCCC1)C(=O)[C@H](CC(=O)NCc1ccc(C)o1)C2 | 16.1% (inactive)
CC1(C(=O)NS(=O)(=O)c2ccc(C#N)cc2)CCN1C(=O)c1ccc(C2CCCCC2)cc1 (configuration not stated) | -14.3% (inactive)
CC(Nc1nc(N2CCOCC2)nc2ccccc12)c1ccccc1 (configuration not stated) | -1.04% (inactive)

Compound | max response, negative = inhibition
O=C(NC(c1ccc(-c2ccccc2)cc1)c1cnccn1)C1CCN(CCOc2ccc(Cl)cc2Cl)CC1 (configuration not stated) | -24.7% (inactive)
Cc1c(Cl)cccc1NC(=O)NCc1ccc(C)n1C | 13.8% (inactive)
COc1ccc(C(O)c2nc(-c3ccc4c(c3)OCO4)cs2)cc1 (configuration not stated) | 4.32% (inactive)
CSc1ncccc1C(=O)NCC(c1ccco1)N1CCCCC1 (configuration not stated) | 9.6% (inactive)
Cc1cc2[nH]ncc2cc1NC(=S)NC(=O)c1ccccc1 | -53.9% (active)
CC1CC(C)CN(C/C=C/c2ccccc2[N+](=O)[O-])C1 (configuration not stated) | -73.4% (active)
COc1cncc(-c2cnc3sc(NCCc4ccccn4)nn23)c1 | 60.8% (inactive)
Cc1cc(C)n(-c2ccc3nncn3n2)n1 | 1.57% (inactive)
O=C(c1ccc(Cl)cc1)c1ccc(OCC(O)CN2CCCCC2)cc1 (configuration not stated) | -2.74% (inactive)
COc1ccc(NC(=O)C2Cc3c(-c4ccc5c(c4)OCO5)ccnc3O2)cn1 (configuration not stated) | -19.8% (inactive)
CC(=O)C[C@@H]1OC[C@H](C)N1S(=O)(=O)c1ccc(C)cc1 | 1.58% (inactive)
CN(CC(=O)Nc1ccc(Cl)cc1)CC(=O)Nc1cccc2ccccc12 | -3.81% (inactive)
COc1cccc(C(NC(C)=O)c2nc(-c3ccccc3OC)cs2)c1 (configuration not stated) | 0% (inactive)
C/C(=N\NC(=O)Cc1ccc(Cl)cc1)c1ccccn1 | -93.2% (active)
CCOC(=O)C(C)n1cnc2c(nnn2-c2cccc(OC)c2)c1=O (configuration not stated) | -57.8% (active)
COC(=O)C1=CN(c2c(C)cc(C)cc2C)C(N)=C(C#N)C1c1cccc(F)c1 (configuration not stated) | 2.73% (inactive)
Cc1ccc(C(=O)NC2CC(C)(C)NC(C)(C)C2)c(C)c1 | 39.4% (inactive)
COc1cccc(CNC(=O)[C@@H]2CCCN2C(=O)[C@@H]2CCCN2C(=O)c2ccccc2)c1 | -10.4% (inactive)
c1cc(-c2nn[nH]n2)ccc1CN1CCCCC1 | -18.9% (inactive)
Cc1ccc(C(=O)N2CCN(S(=O)(=O)N3CCOCC3)CC2)cc1 | -16.1% (inactive)
